Bioassay records from PubChem BioAssay.
Mtb hypoxia inh – PubChem AID 1159583; M. tuberculosis hypoxia-regulated fluorescent reporter, fluorescence; fluorescence inhibition, % (concentration not given with the values); 0.1% of 300,000 active; in the data active = fluorescence inhibition mostly above about 23%, no sharp cut-off; inactive = mostly below about 17%
BioA inh – M. tuberculosis BioA enzyme inhibitors, primary screen, biochemical, plate reader, single point, HTS; purified M. tuberculosis BioA enzyme; inhibition, % at 9.99 µM; 0.096% of 360,000 active; AID 602481, 2012; in the data active = inhibition above about 40%
GDH-TPI counter-1 – GDH-TPI coupling enzyme inhibitors, primary screen, artefact control for M. tuberculosis FBA inhibitor project, biochemical, absorbance, full deck. 1.2% of 360,000 active. GDH-TPI coupled enzyme counterscreen, NADH absorbance. inhibition, % at 4.8 µM; in the data active = inhibition above about 30%
FBA Mtb inh – Mtb FBA enzyme inhibitors, primary screen, biochemical, fluorescence, strain H37Rv. Fructose-bisphosphate aldolase (Mycobacterium tuberculosis (strain ATCC 25618 / H37Rv)), …. purified M. tuberculosis FBA, fluorescence read-out. inhibition, % at 1 µM. 2.3% of 360,000 active. AID 588726, 2011
Target sequence (P9WQA3 whole entry, looked up): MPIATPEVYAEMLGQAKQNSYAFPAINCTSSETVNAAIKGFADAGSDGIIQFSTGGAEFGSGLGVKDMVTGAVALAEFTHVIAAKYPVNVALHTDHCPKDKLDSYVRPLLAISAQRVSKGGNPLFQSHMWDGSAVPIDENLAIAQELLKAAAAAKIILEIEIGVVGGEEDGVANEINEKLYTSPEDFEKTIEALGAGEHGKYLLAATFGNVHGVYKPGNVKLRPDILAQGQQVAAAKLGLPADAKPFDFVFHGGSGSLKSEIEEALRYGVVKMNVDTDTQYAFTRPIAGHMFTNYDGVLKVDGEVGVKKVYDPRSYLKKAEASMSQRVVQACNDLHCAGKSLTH
FadD28 FP inh – inhibitors of FadD28 bisubstrate probe binding, primary screen, biochemical, fluorescence polarization, single point | Mycobacterium tuberculosis FadD28 fatty-acid-AMP ligase | inhibition, % at 12.5 µM | 0.22% of 360,000 active | AID 588549, 2011; in the data active = inhibition above about 8.5%, passing the limit was not always enough
Mtb FBA confirm – M. tuberculosis aldolase blockers, biochemical, fluorescence, strain H37Rv, confirmation. shares compounds with FBA Mtb inh. purified M. tuberculosis FBA, fluorescence read-out. inhibition, % at 1 µM. 78% of 5,600 active. AID 651616, 2012
GDH-TPI counter-2 – GDH-TPI coupling enzyme inhibitors, artefact control for M. tuberculosis FBA inhibitor project, biochemical, fluorescence, high throughput. shares compounds with FBA Mtb inh. GDH-TPI coupled enzyme counterscreen. inhibition, % at 1 µM. 81% of 5,600 active. AID 652141, 2013; in the data active = inhibition above about 10%
Numbers stand for hits; . = inactive; / = no result given; + = active, no number. Most compounds without a hit are left out; they make up all but 2.9% or so of the library. Cut-off read from the data, not from the text of the source, unless noted: active = inhibition above about 27%; inactive = the rest.

SMILES	Mtb hypoxia inh	BioA inh	GDH-TPI counter-1	FBA Mtb inh	FadD28 FP inh	Mtb FBA confirm	GDH-TPI counter-2
CCOc1cccc(C(=O)NN=Cc2coc3ccccc3c2=O)c1	.	/	/	/	/	/	/
CN(C)CCNC(=O)c1cccc(-c2cccc3nncn23)c1	/	.	.	71	.	134	88
O=Cc1cn(-c2ccccc2)nc1-c1cc2cc(O)ccc2oc1=O	.	/	34	32	.	82	57
N#Cc1c(N)nc2c(c1-c1cccs1)CCCC2	.	.	.	.	.	/	/
CCOC(=O)C1=C(C)NC(C)=C(C(=O)OCC)C1c1cn(-c2ccccc2)nc1-c1ccco1	/	/	.	61	.	.	.
Cc1ccc(-n2nc(C)c3c(C)c(CCC(=O)NC(C)c4ccccc4)c(C)nc32)cc1 (stereo not given)	.	.	.	.	.	/	/
CCOC(=O)COc1ccc2c(c1)C(=O)CC1(CCCCC1)O2	.	/	.	53.2	.	89.1	76.6
C[C@@H]1CN([C@H](C)CO)C(=O)c2cc(NS(=O)(=O)c3ccccc3)ccc2O[C@@H]1CN(C)S(=O)(=O)c1cn(C)cn1	/	.	/	/	/	/	/
COc1cc(C=NNC(=O)c2ccc(NC(=O)C3CCCCC3)cc2)ccc1O	.	/	/	/	/	/	/
CC1CN(S(=O)(=O)c2cccc(C(=O)OCc3cc(=O)oc4cc(O)ccc34)c2)CC(C)O1 (stereo not given)	.	.	.	.	.	/	/
CN1CCN(S(=O)(=O)c2ccc(N3CCN(C(c4ccccc4)c4ccccc4)CC3)nc2)CC1	.	.	.	81.0	.	+	173.2
COC(=O)Nc1nncs1	.	.	.	49.5	.	145.2	129.9
COc1cccc(Cn2c3ccc(NC(=O)Cc4ccccc4C)cc3c(=O)n2C)c1	/	.	.	89	.	+	+
Cn1c(=O)c(=O)n(C)c2cc(S(=O)(=O)CCC(=O)Nc3cccc(C(F)(F)F)c3)ccc21	.	.	.	.	.	/	/
C=C(C)COc1cc2oc(=O)c(CC(=O)N3C[C@H]4C[C@@H](C3)c3cccc(=O)n3C4)c(C)c2cc1Cl	/	.	.	67.5	.	.	.
C=CCn1c(SCC(=O)Nc2ccc(N3CCOCC3)cc2)nnc1-c1ccco1	.	.	.	.	/	/	/
O=C(NCc1ccncc1)/C(=C\c1ccc(F)cc1)NC(=O)c1ccccc1	.	.	.	44.8	.	185.1	151.2
Cc1ccc(-c2nc(C#N)c(NCc3ccco3)o2)cc1	/	.	.	91.9	.	54.2	40.9
COC(=O)CNC(=O)COC(=O)c1cc(Cl)cc(Cl)c1N	.	/	.	109.5	.	+	+
Cc1ccc(NC(=S)Nc2cccc3ccccc23)cc1	.	.	.	.	.	/	/
CC(C)c1ccc(NC(=S)Nc2cccc3ccccc23)cc1	.	.	.	30	.	68	55
CNC(=O)c1cc2c(ccc3ccccc32)o1	.	/	.	51	.	127	102
CCOC(=O)c1cc(-c2ccc(OC(F)F)cc2)nc2c1c(=O)[nH]c(=O)n2C	/	.	.	50.0	.	159.1	130.0
CNC[C@@H]1Oc2ccc(NC(=O)CCCN(C)C)cc2C(=O)N([C@@H](C)CO)C[C@H]1C	/	.	/	/	/	/	/
COc1ccc(C(=O)N/N=C/c2ccc(N(C)c3ccccc3)cc2)cc1	/	.	.	40.9	.	109.4	99.0
SMILES	Mtb hypoxia inh	BioA inh	GDH-TPI counter-1	FBA Mtb inh	FadD28 FP inh	Mtb FBA confirm	GDH-TPI counter-2
COc1cc(OC)nc(N=CNO)n1	.	/	/	/	/	/	/
N#Cc1c(NCCCO)nc(-c2ccco2)c2c1CCCC2	/	.	.	27	.	52	44
COC(=O)Nc1nnc(-c2ccncc2)s1	.	.	.	107.8	.	58.8	56.4
CCn1c(/C=N/n2cnnc2)nc2ccccc21	/	.	47.2	28.2	.	115.7	82.5
O=C(NN=Cc1ccco1)c1cccc(S(=O)(=O)Nc2ccccc2Cl)c1	.	/	/	/	/	/	/
COc1ccc(NC(=O)Nc2ccc3c(c2)C(=O)N([C@@H](C)CO)C[C@@H](C)[C@H](CN(C)S(=O)(=O)c2ccc(F)cc2)OCCCC[C@@H](C)O3)cc1	/	.	/	/	/	/	/
COCC#Cc1cnc2c(c1)C(=O)N([C@H](C)CO)C[C@@H](C)[C@H](CN(C)C(=O)c1ccc3c(c1)OCO3)O2	/	.	/	/	/	/	/
CCC(C)[C@H](NC(=O)OC(C)(C)C)C(=O)NN=Cc1ccc2cc(OC)ccc2n1 (stereo not given in full)	.	/	/	/	/	/	/
Nc1nonc1-n1nnc(C(=O)NN=Cc2cccnc2)c1CSc1ccccc1	.	/	/	/	/	/	/
O=C(O)c1cccc(N(CCO)CCO)c1	.	/	.	38.7	.	98.6	75.3
N=c1oc2cc(O)ccc2cc1C(=O)Nc1ccc(F)cc1	.	.	.	90.5	.	160.1	133.7
C/C(N)=C(/C#N)C(=O)COC(=O)c1cccc2ccccc12	.	.	.	28	.	73	55
CCOc1ccc2oc(-c3ccccc3)c(C(=O)N(C)C)c2c1	.	.	.	50	.	.	.
COc1ccc(-c2ccc3[nH]c4c(c3c2)CCN2C(=O)[C@@H]([C@H](C)O)[C@@H](N(C)C(=O)Nc3ccc(F)cc3)C[C@@H]42)cc1	/	.	.	.	.	/	/
CCOc1ccc(-n2nc(C(=O)NC3CCCCC3)c3ccccc3c2=O)cc1	.	.	.	.	.	/	/
CO[C@@H]1CN(C)C(=O)c2cc(NC(C)=O)ccc2OC[C@H](C)N(Cc2ccc(F)cc2)C[C@@H]1C	/	.	/	/	/	/	/
C[C@H](CO)N1C[C@H](C)[C@@H](CN(C)C(=O)c2ccccn2)Oc2cc(C#CC3CC3)ccc2S1(=O)=O	/	.	/	/	/	/	/
CC(=O)N(C(C)=O)c1ncnc2c1c(-c1ccc(Cl)cc1)nn2C(C)(C)C	.	/	.	50.2	.	.	.
C[C@@H]1CN([C@@H](C)CO)C(=O)Cc2cc(NC(=O)C3CCCCC3)ccc2O[C@@H]1CN(C)C(=O)Nc1ccccc1	/	.	/	/	/	/	/
C[C@@H](NC(=O)[C@H]1[C@H](CO)[C@H]2Cn3c(ccc(C4=CCCC4)c3=O)[C@H]2N1C)c1ccccc1	/	.	/	/	/	/	/
C=CCn1c(SCC(=O)Nc2nncs2)nnc1-c1ccco1	.	.	.	75	.	+	+
COc1ccc(NC(=O)N(C)C[C@@H]2Oc3ccc(NC(=O)Nc4ccc5c(c4)OCO5)cc3C(=O)N([C@@H](C)CO)C[C@@H]2C)cc1	/	.	/	/	/	/	/
CCSc1nnc(-c2ccc(S(=O)(=O)N3CCCC3)cc2)n1C	.	.	.	33	.	.	.
C[C@H]1CN([C@@H](C)CO)C(=O)c2cc(-c3ccncc3)cnc2O[C@@H]1CN(C)C(=O)c1ccncc1	/	.	/	/	/	/	/
Cc1ccc(-c2cc(C(=O)OC3CCOC3=O)c3ccccc3n2)c(C)c1 (stereo not given)	.	.	.	.	.	/	/
